# HT1080 IDH1KD tx – toxicity to HT-1080 IDH1 knockdown cells (counter line); HT-1080 IDH1 knockdown viability, ATP luminescence, 48 h; Potency, µM (series often up to 46.1 µM), for inactives: top-dose activity, negative = toxicity, most hits filed as cytotoxic; 360,000 tested, 2% active; AID 686971;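 also: potency is read from the fitted curve at half-maximal effect; 0% = DMSO wells and -100% = cell-free medium wells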
#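 % activity derives from luminescence (CellTiter-Glo), normalised to DMSO and no-cell wells. HT-1080-IDH1KD cells, 750/well, had 48 h compound exposure at 37 °C.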
# ELG1 DNA repair – blocks ELG1-dependent DNA repair in HEK293T cells; HEK293T ELG1-luciferase reporter, luminescence, 16 h; DNA damage induced by 5-fluorouridine; Potency, µM (titrated, usually from 46.1 µM), without a hit: at the highest dose activity change, negative = inhibition, actives largely listed as inhibitors; 330,000 tested, 2.3% active; AID 504467; also: potency is read from the fitted curve at half-maximal effect; nearly all actives have a fitted effect of over 55% in size
#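 Overnight (16 hr) co-exposure of 2,000 cells/well to 5-fluorouridine and compound at 37 °C preceded detection. Luciferase was quantified via ONE-Glo luminescence; loss of signal denotes inhibition.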
# IL1B secr inh – blocks inflammasome-driven IL-1 beta release; THP-1 LPS/ATP IL-1B secretion, AlphaLISA, 16 h; hits give low values; activity change, % at 57.5 µM; 360,000 tested, 4.7% active; in the data active = activity change below about -50%; inconclusive = mostly about -30% to -49%
#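 Secreted IL-1B measured by AlphaLISA bead assay after 16 h compound exposure of THP-1 cells; compounds (final up to 57.5 uM) added 1 h before LPS (250 ng/mL) and ATP (1.25 mM) stimulation; lower signal means less secretion.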
# DT40 TDP1 CPT – growth inhibition of DT40 Tdp1-/-;hTDP1 cells with camptothecin (screen for TDP1 inhibitors); 420,000 tested, 12% active; Potency, µM (doses to about 46.2 µM), for the others: at the highest dose activity change, negative = growth inhibition, usual class: inhibitors; chicken DT40 Tdp1-/-;hTDP1 cells + 20 nM CPT, ATP luminescence, 48 h; also: potency is read from the fitted curve at half-maximal effect; nearly all actives have a fitted effect of over 55% in size
#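 Cell growth measured by CellTiter-Glo luminescence after a minimum 48 h, 37 C compound exposure with 20 nM CPT in Tdp1-knockout DT40 cells stably expressing hTDP1, seeded 400/well; qHTS titration format.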
# TDP1 cell noCPT – qHTS for Inhibitors of human tyrosyl-DNA phosphodiesterase 1 (TDP1): qHTS in cells in absence of CPT; Potency, µM (top dose mostly 46.2 µM), for the others: top-dose activity change, negative = growth inhibition, hits mostly inhibitors; 420,000 tested, 15% active; DT40 Tdp1-/- hTDP1 cells, no CPT, ATP luminescence, 48 h; AID 686978, 2013; also: potency is read from the fitted curve at half-maximal effect; nearly all actives have a fitted effect of over 55% in size
#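 Growth of hTDP1-complemented DT40 Tdp1-knockout cells is measured by ATP luminescence after at least 48 hr compound exposure at 37 °C, with DMSO substituting for the 20 nM CPT used in the parallel screen.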
# HT1080NT lethal – kills 2HG-producing HT-1080-NT fibrosarcoma cells. Potency, µM (series often up to 46.1 µM), for inactives: at the highest dose activity, negative = less viability, most hits filed as cytotoxic. 360,000 tested, 1.6% active. HT-1080-NT fibrosarcoma viability, CellTiter-Glo ATP luminescence, 48 h. AID 686970;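 also: NT is the 2HG producing partner of a matched IDH1 knockdown line; potency is read from the fitted curve at half-maximal effect; 0% = DMSO-treated cells and -100% = media-only wells without cells; nearly all actives have a fitted effect of over 55% in size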
#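 HT-1080-NT; 750 cells/well; 5% FBS RPMI; 48 h compound, 37 degrees C; CellTiter-Glo luminescence; curve fitting and curve-class assignment.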
# The depositor's hits bear a star; ? = inconclusive; nt = not tested or not shown; ! = repeats disagree. Rows were chosen to be rich in hits. Some 19% of all compounds tested hit in one or more screens of this group. Unless noted, calls follow the shape of the dose curve; as a rule, active = well fitted curve in the direction sought with a large enough effect; inconclusive = small, poorly fitted or top-dose-only effect, or another doubt; inactive = no such curve, though single readings can be large; an effect the other way counts as inactive or inconclusive. Unless noted, % is scaled to controls: 0 for no effect and ±100 for the full control effect.
SMILES,HT1080 IDH1KD tx,ELG1 DNA repair,IL1B secr inh,DT40 TDP1 CPT,TDP1 cell noCPT,HT1080NT lethal
CC(C)(C)NCc1cc(Cl)ccc1OCc1cccs1,-15.9%,-5.9%,0.0,14.6µM*,?,-13.0%
C=C(C)Cn1c(SCC(=O)N/N=C/c2c(O)ccc3ccccc23)nc2ccccc2c1=O,-3.1%,?,28.0,7.31µM*,6.51µM*,-6.4%
COc1ccc(CCNC(=O)CSCc2ccc([N+](=O)[O-])cc2)cc1,11.3%,-16.7%,7.4,-9.0%,-23.5%,-1.3%
Cc1ccc(Nc2ccc([N+](=O)[O-])cn2)cc1Cl,-4.5%,?,?,?,?,-13.9%
CCOc1ccc(NC(=O)C(=O)NCC(c2cccnc2)N2CCc3ccccc32)cc1 (stereo not given),nt,nt,nt,4.11µM*,3.66µM*,nt
Cc1cccc(NC(=O)c2cc3c(=O)n4cccc(C)c4nc3s2)c1C,nt,nt,nt,1.84µM*,2.31µM*,nt
Cn1c(C(=O)NCCN2CCOCC2)cc2c(=O)n(C)c3ccccc3c21,0.0%,?,-8.5,?,-16.5%,-8.9%
CCCN1CCC(NC(=O)Cc2ccccc2C)CC1,0.2%,-3.5%,-8.7,-3.2%,9.6%,1.3%
CN(C)c1nc(CN2CCCCC2c2cccnc2)nc2ccccc12 (stereo not given),nt,nt,nt,-1.7%,-0.2%,nt
Cc1ccc(S(=O)(=O)Nc2cc(=O)[nH]c(SCC(=O)Nc3cccc(C)c3)n2)cc1,8.5%,?,6.0,-5.1%,9.0%,0.0%
Cc1ccc(S(=O)(=O)N2CCCCC2)cc1NC(=O)Cn1ncc(Cl)c(Cl)c1=O,14.6µM*,?,-101.6*,4.61µM*,2.06µM*,20.6µM*
C[N+]1(C)CCCC(OC(=O)C(O)(c2ccccc2)c2ccccc2)C1 (stereo not given),6.5%,nt,9.2,0.7%,-1.8%,-20.2%
Clc1ccc2c(N3CCCC3)ccnc2c1,-14.2%,-9.0%,-6.8,?,?,-21.5%
CC1(c2ccccc2)NC(=O)N(CC(=O)Nc2ccc(S(=O)(=O)NC3=NCCCCC3)cc2)C1=O (stereo not given),-4.4%,nt,-3.2,-2.4%,21.3%,-3.5%
CCOC(=O)C(C#N)=C1CCN(Cc2ccccc2)CC1,-2.4%,-5.9%,-18.5,-10.8%,-11.6%,-0.7%
COc1ccc(CN2CCN(C(=O)c3ccc(S(=O)(=O)NCc4ccco4)cc3)CC2)cc1F,-19.2%,-11.3%,-13.1,9.2µM*,?,-7.7%
CC(OC(=O)c1cccc(S(=O)(=O)Nc2cccc(C(F)(F)F)c2)c1)C(=O)Nc1ccc2c(c1)OCCO2 (stereo not given),-9.3%,?,-3.7,-21.7%,16.4µM*,-15.4%
C=C(C)Cn1c(SCC#N)nc2ccccc2c1=O,-4.3%,-0.1%,-3.2,-4.6%,-20.3%,-4.3%
Cc1csc(NC(=O)c2cc(-c3ccco3)nc3ccccc23)n1,-3.5%,20.6µM*,-8.5,?,-22.7%,0.6%
Cc1cc(C)c(C)c(N=Nc2nc3ccccc3n2C)c1C,?,?,?,?,23.1µM*,?
COc1ccc(SC[C@H](Cc2ccccc2)N2CC[C@@H](NC(=O)OCc3ccccc3)CCC2=O)cc1,0.1%,?,-15.7,?,16.4µM*,-0.3%
C[C@@H](C(=O)Nc1ccc2ccccc2c1)[C@H]1C[C@]1(C)[C@H](NS(=O)(=O)c1ccccc1)c1ccccc1,-11.1%,-0.2%,?,?,20.6µM*,-1.2%
Cc1cc2ccccn2c1C(=O)c1ccc(S(=O)(=O)N(C)C)cc1,-17.5%,16.4µM*,?,18.4µM*,23.1µM*,-26.6%

# Assay outcomes as filed in PubChem BioAssay.
